Assay results taken from PubChem BioAssay AID1159580 (chemical genetic matrix, 2015).
“And” between values parts separate entries of the source, which are not always exact repeats. Equal entries are not always repeated. Out of some 5,500 compounds screened, about 2,000 (36%) were called active. Another 18% or so got no clear call; they are omitted. Rule as the data show it: active = normalized growth mostly below about 0.91 (no sharp cut-off); inconclusive = no clear call, values can overlap the other calls; inactive = mostly above about 0.92. The list shows a part of the results.

Test: chemical genetic growth profiling, strain panel (AID 1159580);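 also: tested at 20 µM; growth read once vehicle control cultures reached saturation at 30 °C; 1 = growth at the plate median or of vehicle wells; lower values mean less growth of the strain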
Conditions: S. cerevisiae deletion strains, growth OD

Measured: normalized growth

O=c1c(O)c(-c2ccccc2)oc2ccccc12
0.991 (inactive) and 0.591 (active): locus YHR030C, strain SLT2, stronger effect = lower value
inactive: locus YAL013W, strain DEP1, stronger effect = lower value 0.993 | locus YBR021W, strain FUR4, stronger effect = lower value 1.01 | locus YBR229C, strain ROT2, stronger effect = lower value 0.963 | locus YCL029C, strain bik1, stronger effect = lower value 0.983 | locus YDL035C, strain GPR1, stronger effect = lower value 0.985 | locus YDL074C, strain BRE1, stronger effect = lower value 1.01 | locus YDL101C, strain DUN1, stronger effect = lower value 0.997 | locus YDL185W, strain tfp1, stronger effect = lower value 0.974 | locus YDL192W, strain arf1, stronger effect = lower value 1 | locus YDR101C, strain arx1, stronger effect = lower value 1.03 | locus YDR150W, strain NUM1, stronger effect = lower value 0.993 | locus YDR159W, strain sac3, stronger effect = lower value 0.929 | locus YDR162C, strain NBP2, stronger effect = lower value 0.981 | locus YDR318W, strain mcm21, stronger effect = lower value 0.963 | locus YDR388W, stronger effect = lower value 0.994 | locus YDR502C, strain sam2, stronger effect = lower value 1.01 | locus YEL061C, strain CIN8, stronger effect = lower value 0.984 | locus YER110C, stronger effect = lower value 0.987 | locus YER155C, strain BEM2, stronger effect = lower value 0.999 | locus YER167W, strain BCK2, stronger effect = lower value 0.99 | locus YGL078C, strain dbp3, stronger effect = lower value 0.991 | locus YGL086W, strain mad1, stronger effect = lower value 1.04 | locus YGL248W, strain PDE1, stronger effect = lower value 0.986 | locus YGR078C, strain PAC10, stronger effect = lower value 0.991 | locus YGR135W, strain pre9, stronger effect = lower value 0.977 | locus YGR229C, strain SMI1, stronger effect = lower value 0.998 | locus YGR252W, strain gcn5, stronger effect = lower value 0.947 | locus YHR079C, strain IRE1 (second series), stronger effect = lower value 0.993 | locus YHR094C, strain hxt1, stronger effect = lower value 0.975 | locus YHR129C, strain ARP1, stronger effect = lower value 0.982 | locus YHR200W, strain rpn10, stronger effect = lower value 0.992 | locus YIL066C, strain RNR3, stronger effect = lower value 0.978 | locus YIL073C, strain SPO22, stronger effect = lower value 0.996 | locus YIL125W, strain kgd1, stronger effect = lower value 0.999 | locus YIR030C, strain dcg1, stronger effect = lower value 0.998 | locus YJL134W, strain LCB3, stronger effect = lower value 0.986 | locus YJL168C, strain set2, stronger effect = lower value 0.994 | locus YJL187C, strain SWE1 (second series), stronger effect = lower value 1.01 | locus YJR043C, strain POL32, stronger effect = lower value 0.981 | locus YJR075W, strain HOC1, stronger effect = lower value 0.982 | locus YKL009W, strain mrt4, stronger effect = lower value 0.988 | locus YKL068W, stronger effect = lower value 0.988 | locus YKL085W, strain MDH1 (second series), stronger effect = lower value 0.994 | locus YKL085W, strain MDH1, stronger effect = lower value 0.994 | locus YKR001C, strain vps1, stronger effect = lower value 1.02 | locus YLR039C, strain RIC1, stronger effect = lower value 1.01 | locus YLR058C, strain SHM2, stronger effect = lower value 0.977 | locus YLR102C, strain apc9, stronger effect = lower value 0.997 | locus YLR262C, strain YPT6, stronger effect = lower value 1 | locus YLR268W, strain sec22, stronger effect = lower value 1.03 | locus YLR330W, strain CHS5, stronger effect = lower value 0.997 | locus YLR342W, strain FKS1 (second series), stronger effect = lower value 1.01 | locus YLR371W, strain rom2, stronger effect = lower value 0.974 | locus YLR418C, strain cdc73, stronger effect = lower value 0.97 | locus YML016C, strain PPZ1, stronger effect = lower value 1 | locus YML032C, strain rad52, stronger effect = lower value 0.956 | locus YML124C, strain tub3, stronger effect = lower value 0.988 | locus YMR078C, strain ctf18, stronger effect = lower value 0.996 | locus YMR125W, strain sto1, stronger effect = lower value 0.933 | locus YMR223W, strain ubp8, stronger effect = lower value 0.965 | locus YMR307W, strain GAS1, stronger effect = lower value 0.963 | locus YNL067W, strain RPL9B, stronger effect = lower value 0.994 | locus YNL128W, strain TEP1, stronger effect = lower value 0.966 | locus YNL233W, strain BNI4, stronger effect = lower value 1.02 | locus YNL250W, strain rad50, stronger effect = lower value 0.975 | locus YNL271C, strain bni1, stronger effect = lower value 0.993 | locus YNL298W, strain CLA4, stronger effect = lower value 0.996 | locus YNL307C, strain MCK1, stronger effect = lower value 0.995 | locus YNR052C, strain pop2, stronger effect = lower value 0.959 | locus YOL006C, strain TOP1, stronger effect = lower value 1.06 | locus YOL012C, strain htz1 0.87 | locus YOL147C, strain pex11, stronger effect = lower value 0.996 | locus YOR061W, strain CKA2, stronger effect = lower value 0.966 | locus YOR069W, strain VPS5, stronger effect = lower value 0.999 | locus YOR136W, strain idh2, stronger effect = lower value 0.991 | locus YOR144C, strain elg1, stronger effect = lower value 0.982 | locus YOR184W, strain ser1, stronger effect = lower value 0.988 | locus YOR316C, strain cot1, stronger effect = lower value 0.986 | locus YPL256C, strain CLN2, stronger effect = lower value 0.886 | locus YPR119W, strain clb2, stronger effect = lower value 0.992 | locus YPR141C, strain kar3, stronger effect = lower value 0.993 | locus YPR163C, strain tif3, stronger effect = lower value 0.984 | locus YPR167C, strain met16, stronger effect = lower value 0.978 | strain wtn01, stronger effect = lower value 1.05
active: locus YAL021C, strain ccr4, stronger effect = lower value 0.424 | locus YAL026C, strain drs2, stronger effect = lower value 0.17 | locus YAL030W, strain snc1, stronger effect = lower value 0.68 | locus YBL061C, strain skt5, stronger effect = lower value 0.578 | locus YBR009C, strain hhf1, stronger effect = lower value 0.61 | locus YBR023C, strain chs3, stronger effect = lower value 0.363 | locus YBR171W, strain sec66, stronger effect = lower value 0.815 | locus YBR231C, strain swc5, stronger effect = lower value 0.418 | locus YBR279W, strain paf1, stronger effect = lower value 0.447 | locus YCL011C, strain gbp2, stronger effect = lower value 0.51 | locus YCL016C, strain dcc1, stronger effect = lower value 0.628 | locus YCL061C, strain MRC1, stronger effect = lower value 0.527 | locus YCL069W, strain vba3, stronger effect = lower value 0.47 | locus YCR088W, strain abp1, stronger effect = lower value 0.654 | locus YDL005C, strain med2, stronger effect = lower value 0.855 | locus YDL040C, strain nat1, stronger effect = lower value 0.794 | locus YDR001C, strain nth1, stronger effect = lower value 0.651 | locus YDR069C, strain doa4, stronger effect = lower value 0.302 | locus YDR137W, strain rgp1, stronger effect = lower value 0.363 | locus YDR195W, strain ref2 1.17 [resistant] | locus YDR297W, strain sur2, stronger effect = lower value 0.709 | locus YDR334W, strain swr1, stronger effect = lower value 0.347 | locus YDR335W, strain msn5, stronger effect = lower value 0.608 | locus YDR392W, strain spt3, stronger effect = lower value 0.135 | locus YEL003W, strain gim4, stronger effect = lower value 0.595 | locus YEL037C, strain rad23, stronger effect = lower value 0.465 | locus YEL061C, strain CIN8 (second series), stronger effect = lower value 0.592 | locus YER015W, strain faa2, stronger effect = lower value 0.455 | locus YER016W, strain bim1, stronger effect = lower value 0.81 | locus YER111C, strain swi4, stronger effect = lower value 0.71 | locus YER155C, strain BEM2 (second series), stronger effect = lower value 0.602 | locus YFR010W, strain ubp6, stronger effect = lower value 0.291 | locus YGL167C, strain pmr1, stronger effect = lower value 0.834 | locus YGL173C, strain kem1, stronger effect = lower value 0.271 | locus YGL227W, strain vid30, stronger effect = lower value 0.771 | locus YGL240W, strain doc1, stronger effect = lower value 0.643 | locus YGL253W, strain hxk2, stronger effect = lower value 0.356 | locus YHR013C, strain ard1, stronger effect = lower value 0.219 | locus YHR027C, strain rpn1, stronger effect = lower value 0.268 | locus YHR079C, strain IRE1, stronger effect = lower value 0.812 | locus YHR142W, strain chs7, stronger effect = lower value 0.294 | locus YJL092W, strain hpr5, stronger effect = lower value 0.545 | locus YJL095W, strain BCK1 (second series), stronger effect = lower value 0.453 | locus YJL115W, strain asf1, stronger effect = lower value 0.616 | locus YJL129C, strain trk1, stronger effect = lower value 0.77 | locus YJL154C, strain vps35, stronger effect = lower value 0.752 | locus YJL164C, strain tpk1, stronger effect = lower value 0.333 | locus YJL166W, strain qcr8, stronger effect = lower value 0.355 | locus YJL187C, strain SWE1, stronger effect = lower value 0.758 | locus YJR066W, strain TOR1, stronger effect = lower value 0.766 | locus YKL160W, strain elf1, stronger effect = lower value 0.678 | locus YKR026C, strain gcn3, stronger effect = lower value 0.777 | locus YKR091W, strain srl3, stronger effect = lower value 0.82 | locus YLL001W, strain dnm1, stronger effect = lower value 0.512 | locus YLL026W, stronger effect = lower value 0.354 | locus YLL041C, strain sdh2, stronger effect = lower value 0.872 | locus YLR027C, strain aat2, stronger effect = lower value 0.681 | locus YLR113W, strain HOG1, stronger effect = lower value 0.851 | locus YLR221C, strain rsa3, stronger effect = lower value 0.612 | locus YLR258W, strain gsy2, stronger effect = lower value 0.655 | locus YLR262C, strain YPT6 (second series), stronger effect = lower value 0.228 | locus YLR320W, strain mms22, stronger effect = lower value 0.503 | locus YLR342W, strain FKS1, stronger effect = lower value 0.513 | locus YLR357W, strain rsc2, stronger effect = lower value 0.584 | locus YLR370C, strain arc18, stronger effect = lower value 0.364 | locus YLR384C, strain iki3, stronger effect = lower value 0.877 | locus YML120C, strain ndi1, stronger effect = lower value 0.844 | locus YMR058W, strain fet3, stronger effect = lower value 0.0896 | locus YMR129W, stronger effect = lower value 0.872 | locus YMR205C, strain PFK2, stronger effect = lower value 0.506 | locus YMR231W, strain pep5, stronger effect = lower value 0.128 | locus YNL071W, strain lat1, stronger effect = lower value 0.301 | locus YNL183C, strain NPR1, stronger effect = lower value 0.8 | locus YNL209W, strain ssb2, stronger effect = lower value 0.159 | locus YNL248C, strain rpa49, stronger effect = lower value 0.567 | locus YNL322C, strain KRE1 (second series), stronger effect = lower value 0.851 | locus YNR049C, strain mso1, stronger effect = lower value 0.616 | locus YOR001W, strain rrp6, stronger effect = lower value 0.805 | locus YOR070C, strain gyp1, stronger effect = lower value 0.561 | locus YOR080W, strain dia2, stronger effect = lower value 0.689 | locus YOR083W, strain WHI5, stronger effect = lower value 0.565 | locus YOR106W, strain vam3, stronger effect = lower value 0.163 | locus YOR231W, strain MKK1, stronger effect = lower value 0.834 | locus YOR265W, strain rbl2, stronger effect = lower value 0.467 | locus YOR270C, strain vph1, stronger effect = lower value 0.16 | locus YOR290C, strain snf2, stronger effect = lower value 0.589 | locus YPL051W, strain arl3, stronger effect = lower value 0.262 | locus YPL078C, strain atp4, stronger effect = lower value 0.553 | locus YPL106C, strain sse1, stronger effect = lower value 0.676 | locus YPL240C, strain hsp82, stronger effect = lower value 0.762
0.983 (inactive) and 0.617 (active): locus YJL095W, strain BCK1, stronger effect = lower value
